# Results filed as inconclusive are left out. A call without a number means that no potency is given here. Activity calls are given as the source filed them. Calls come from the whole dose curve; as a rule, active = well fitted curve in the direction sought with a large enough effect; inconclusive = small, poorly fitted or top-dose-only effect, or another doubt; inactive = no such curve, though single readings can be large; an effect the other way counts as inactive or inconclusive.
# How the values were obtained:
# [1] = target: N-terminal Xaa-Pro-Lys N-methyltransferase 1 (Homo sapiens) (UniProt Q9BV86); assay: qHTS Assay for Inhibitors of N-terminal methyltransferase 1 (NTMT1): LOPAC validation of the NTMT1 SAHH-coupled ThioGlo3 Assay (AID 1347143);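 note: SAH from peptide methylation measured as thiol fluorescence via SAHH coupling and ThioGlo3; nearly all actives have a fitted effect of over 70% in size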
# In short: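 Recombinant human NTMT1 (125nM) was pre-incubated 1 min at room temperature with compounds over a concentration range, then a mix of 100uM SAM, 10uM SAHH and 15uM ThioGlo3 (concentrations in added reagent) was added. ThioGlo3 fluorescence (ex 340/em 450nm) after 30 min was normalized to the initial reading.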
# [2] = test system: Zika virus NS2B-NS3 protease (unlinked); assay: Optimization of GU AMC qHTS for Zika virus inhibitors: Unlinked NS2B-NS3 protease assay (AID 1347151); note: series mostly up to about 52 µM; nearly all actives have a fitted effect of over 80% in size
# In short: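 Unlinked protease (25 nM final); buffer 10 mM Tris-HCl pH 8.0 + 0.01% Tween 20; AMC substrate; 15 min RT, dark; Δfluorescence normalized to no-inhibitor/no-enzyme controls; 4-parameter Hill fit.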
# [3] = target: Lysine-specific demethylase 5B (Homo sapiens) (UniProt Q9UGL1); assay: Optimization screen for KDM5B Histone Demethylases FDH coupled qHTS against the LOPAC library (AID 1347166)
# In short: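 KDM5BDeltaAP (200nM final) preincubated 10 min with compound, then 12.5uM H3K4Me3, 25uM a-ketoglutarate, ascorbate, Fe(II), NAD+ and FDH added; 50mM HEPES pH 7.5, 0.01% Tween-20. NADH fluorescence (340/450 nm) change over 30 min, room temperature.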
# Furin (Homo sapiens) = Furin (Homo sapiens) (UniProt P09958); assay: Furin counterscreen qHTS for Zika virus inhibitors (AID 1347149);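 note: purified recombinant full-length human furin enzyme at 5 nM; fluorescence gain from furin cutting a BOC-RVRR-AMC peptide substrate over 15 min; top concentration of the series differs between compounds; nearly all actives have a fitted effect of over 70% in size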
# In short: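 Fluorogenic cleavage of BOC-RVRR-AMC (2 microM final, Km ~15 µM) was monitored (ex 340, em 450 nm) at 37C after 15 min RT preincubation of 5 nM furin with compounds in HEPES pH 7.0 buffer with CaCl2 and Triton X-100. Percent inhibition was fitted to a 4-parameter Hill curve.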
# [4] = test system: Zika virus NS2B-NS3 protease (linked construct); assay: Confirmatory screen NINDS AMC qHTS for Zika virus inhibitors (AID 1347152);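 note: AMC fluorescence gain from cleaved Bz-Nle-KRR-AMC substrate over 15 min; top concentration of the series differs between compounds; nearly all actives have a fitted effect of over 70% in size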
# In short: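 Enzyme (1 nM, linked construct) was preincubated with compound for 15 minutes at room temperature in 10 mM Tris-HCl pH 8.0 with 0.01% Tween 20. Bz-Nle-Lys-Arg-Arg-AMC was then added to 10 microM, and AMC fluorescence was recorded immediately and after 15 minutes.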
# [5] = test system: Zika virus NS2B-NS3 protease (unlinked complex); assay: Confirmatory screen GU AMC qHTS for Zika virus inhibitors (AID 1347153); note: nearly all actives have a fitted effect of over 70% in size
# In short: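 Unlinked NS2B-NS3 complex (25 nM) in 10 mM Tris-HCl pH 8.0, 0.01% Tween 20 preincubated 15 min with compound, then 10 microM Bz-Nle-KRR-AMC (Km 18.3 µM). Fluorescence change over 15 min, normalized, Hill-fitted.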
# [6] = Confirmatory screen GU Rhodamine qHTS for Zika virus inhibitors qHTS (AID 1347157)
# In short: (§1)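 Noncovalent NS2B hydrophilic domain/NS3 protease complex (25 nM final) in 10 mM Tris-HCl pH 8.0, 0.01% Tween 20, preincubated 15 min with compounds (up to 114 microM), then 1.5 microM Rhodamine110 substrate. Fluorescence change over 15 min fitted to 4-parameter Hill.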
# [7] = test system: Zika virus NS2B-NS3 protease (unlinked complex); assay: Primary screen GU Rhodamine qHTS for Zika virus inhibitors: Unlinked NS2B-NS3 protease assay (AID 1347159); note: potency is the fitted concentration of half-maximal effect; nearly all actives have a fitted effect of over 60% in size
# In short: as §1
# [8] = test system: Zika virus NS2B-NS3 protease (linked construct); assay: Primary screen NINDS Rhodamine qHTS for Zika virus inhibitors (AID 1347160); note: potency is the fitted concentration of half-maximal effect; nearly all actives have a fitted effect of over 55% in size
# In short: (§2)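 Purified NS2B-NS3 protease with the NS2B hydrophilic domain joined by a flexible linker (25 nM) in 10 mM Tris-HCl pH 8.0, 0.01% Tween 20, preincubated 15 min at RT with compound; Rhodamine110 peptide substrate 1.5 µM; fluorescence change over 15 min; 4-parameter Hill fit.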
# [9] = Confirmatory screen NINDS Rhodamine qHTS for Zika virus inhibitors (AID 1347161); note: potency is the fitted concentration of half-maximal effect; nearly all actives have a fitted effect of over 60% in size
# In short: as §2
# [10] = test system: Zika virus NS2B-NS3 protease (linked); assay: 384 well plate NINDS AMC confirmatory qHTS for Zika virus inhibitors (AID 1347163); conditions: Recombinant NS2B-NS3 protease, Ac-VKTGKR-AMC fluorescence; note: potency is the fitted concentration of half-maximal effect; nearly all actives have a fitted effect of over 50% in size
# In short: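 Linked NS2B-NS3 protease (final 5 nM, 30 nM or 60 nM) was preincubated with compounds (final up to 1 mM) for ~15 minutes. Ac-VKTGKR-AMC substrate (final 30 microM) then reacted for 25 minutes at room temperature in the dark. Fluorescence (ex 355/em 460 nm) was normalized to no-enzyme and no-inhibitor controls.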
# [11] = test system: Zika virus NS2B-NS3 protease (linked construct); assay: 384 well plate NINDS Rhodamine confirmatory qHTS for Zika virus inhibitors (AID 1347164);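 note: fluorescence from protease cleavage of Ac-LKRR-rhodamine 110 substrate; potency is the fitted concentration of half-maximal effect; nearly all actives have a fitted effect of over 65% in size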
# In short: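 Enzyme (final 5/30/60 nM) + cpd (DMSO), ~15 min; add Ac-LKRR-Rd 10 microM final; 25 min RT, dark; FI ex 485/em 538; normalized to no-enzyme, no-inhibitor ctrls; aprotinin intraplate ctrl.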
# [12] = Vero cells viability qHTS for Zika virus inhibitors (AID 1347167)
# In short: (§3)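 Cells seeded at 2.5 x 10^5 cells/mL in DMEM with 4% FBS and attached overnight at 37 degrees C, then exposed to compound for 24 to 48 hours. Viability read as ATP content by CellTiter Glo luminescence.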
# [13] = HepG2 cells viability qHTS for Zika virus inhibitors (AID 1347168)
# In short: as §3
# [14] = Tertiary RLuc qRT-PCR qHTS assay for Zika virus inhibitors (AID 1347169); note: top concentration of the series differs between compounds; nearly all actives have a fitted effect of over 55% in size
# In short: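 Vero, 1,000 cells/well, o/n 37 C; cpd pinned in DMSO; ZIKV-RLuc Cambodian, MOI 1-2, 48-72 h 37 C; live-cell RLuc substrate, lum read at 1-1.5 h.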
# [15] = test system: Zika virus NS2B-NS3 protease; assay: Primary screen GU AMC qHTS for Zika virus inhibitors (AID 1347154); note: nearly all actives have a fitted effect of over 70% in size
# In short: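 Unlinked Zika NS2B hydrophilic domain–NS3 protease complex at 25 nM in 10 mM Tris-HCl pH 8.0, 0.01% Tween 20, with an AMC peptide substrate. Fluorescence change (340/450 nm) over 15 min at room temperature, normalized to controls, fitted to 4-parameter Hill.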
# Chain of N-terminal Xaa-Pro-Lys N-methyltransferase 1 (Homo sapiens) (Q9BV86 whole entry, looked up): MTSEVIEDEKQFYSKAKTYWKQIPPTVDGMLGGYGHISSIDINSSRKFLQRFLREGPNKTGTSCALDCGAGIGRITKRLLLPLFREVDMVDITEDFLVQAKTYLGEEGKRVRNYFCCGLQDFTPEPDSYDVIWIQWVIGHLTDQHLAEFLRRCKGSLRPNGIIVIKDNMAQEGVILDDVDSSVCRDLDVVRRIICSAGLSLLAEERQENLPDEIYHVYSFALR
# Chain of Lysine-specific demethylase 5B (Homo sapiens) (Q9UGL1 whole entry, looked up): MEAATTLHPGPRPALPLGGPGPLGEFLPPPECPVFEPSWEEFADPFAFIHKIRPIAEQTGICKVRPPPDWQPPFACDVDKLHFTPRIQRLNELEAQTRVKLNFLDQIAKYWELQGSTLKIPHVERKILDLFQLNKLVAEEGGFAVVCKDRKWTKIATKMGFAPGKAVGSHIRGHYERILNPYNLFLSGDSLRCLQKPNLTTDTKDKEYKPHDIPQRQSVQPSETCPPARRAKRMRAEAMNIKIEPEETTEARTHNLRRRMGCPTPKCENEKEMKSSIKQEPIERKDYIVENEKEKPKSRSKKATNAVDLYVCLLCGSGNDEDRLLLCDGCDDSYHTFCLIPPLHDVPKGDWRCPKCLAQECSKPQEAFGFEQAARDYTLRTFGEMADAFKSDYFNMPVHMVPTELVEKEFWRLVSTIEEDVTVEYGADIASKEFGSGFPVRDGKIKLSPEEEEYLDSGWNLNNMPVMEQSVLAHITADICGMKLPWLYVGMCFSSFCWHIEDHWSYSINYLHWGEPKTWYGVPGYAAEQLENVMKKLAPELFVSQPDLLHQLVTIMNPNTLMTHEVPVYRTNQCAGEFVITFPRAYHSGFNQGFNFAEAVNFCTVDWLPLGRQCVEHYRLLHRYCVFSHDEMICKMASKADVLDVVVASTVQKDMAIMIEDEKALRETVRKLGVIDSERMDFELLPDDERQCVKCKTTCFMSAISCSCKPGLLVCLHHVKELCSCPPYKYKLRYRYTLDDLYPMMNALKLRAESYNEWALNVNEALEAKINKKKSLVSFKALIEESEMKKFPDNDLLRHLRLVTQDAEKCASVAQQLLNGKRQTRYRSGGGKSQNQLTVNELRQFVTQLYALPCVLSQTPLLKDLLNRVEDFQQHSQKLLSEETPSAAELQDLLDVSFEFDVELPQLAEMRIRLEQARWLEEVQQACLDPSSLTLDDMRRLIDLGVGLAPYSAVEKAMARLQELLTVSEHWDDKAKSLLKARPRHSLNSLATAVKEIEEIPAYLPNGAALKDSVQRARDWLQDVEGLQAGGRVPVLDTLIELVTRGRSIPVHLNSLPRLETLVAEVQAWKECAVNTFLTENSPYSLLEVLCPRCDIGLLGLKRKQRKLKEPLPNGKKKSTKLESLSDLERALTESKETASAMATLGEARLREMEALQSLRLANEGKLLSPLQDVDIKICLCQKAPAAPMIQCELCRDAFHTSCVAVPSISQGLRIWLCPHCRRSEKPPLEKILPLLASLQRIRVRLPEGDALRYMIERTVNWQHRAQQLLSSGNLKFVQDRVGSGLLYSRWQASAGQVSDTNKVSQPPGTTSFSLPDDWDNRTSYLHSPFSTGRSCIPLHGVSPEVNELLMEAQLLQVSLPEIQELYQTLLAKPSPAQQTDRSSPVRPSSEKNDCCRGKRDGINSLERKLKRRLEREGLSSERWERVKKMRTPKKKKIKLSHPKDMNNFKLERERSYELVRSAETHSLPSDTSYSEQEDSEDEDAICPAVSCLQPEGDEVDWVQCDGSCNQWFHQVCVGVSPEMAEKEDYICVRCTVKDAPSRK
# Chain of Furin (Homo sapiens) (P09958 whole entry, looked up): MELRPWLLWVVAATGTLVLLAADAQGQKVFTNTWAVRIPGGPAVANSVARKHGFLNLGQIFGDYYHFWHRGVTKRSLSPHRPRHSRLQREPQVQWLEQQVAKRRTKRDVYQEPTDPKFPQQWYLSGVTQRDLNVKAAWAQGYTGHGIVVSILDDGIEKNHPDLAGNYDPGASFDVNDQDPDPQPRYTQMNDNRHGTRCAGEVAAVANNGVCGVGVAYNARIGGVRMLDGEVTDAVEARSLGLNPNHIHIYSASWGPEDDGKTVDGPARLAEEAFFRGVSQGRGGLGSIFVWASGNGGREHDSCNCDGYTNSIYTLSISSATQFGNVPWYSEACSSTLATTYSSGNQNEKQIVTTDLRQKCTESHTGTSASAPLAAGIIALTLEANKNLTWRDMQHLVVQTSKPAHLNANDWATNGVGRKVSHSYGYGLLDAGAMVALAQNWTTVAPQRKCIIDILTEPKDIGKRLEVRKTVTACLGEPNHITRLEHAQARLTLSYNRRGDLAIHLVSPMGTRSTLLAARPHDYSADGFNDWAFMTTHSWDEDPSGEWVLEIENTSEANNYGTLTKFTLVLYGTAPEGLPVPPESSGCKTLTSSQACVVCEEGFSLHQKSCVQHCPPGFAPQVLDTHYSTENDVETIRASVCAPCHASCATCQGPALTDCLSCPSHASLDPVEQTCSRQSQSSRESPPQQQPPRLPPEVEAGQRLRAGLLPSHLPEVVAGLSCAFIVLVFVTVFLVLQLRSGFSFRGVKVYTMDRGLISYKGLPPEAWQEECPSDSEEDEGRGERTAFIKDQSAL
smiles,measurement,setting,value
CCCn1c(=O)c2[nH]c(C3CCCC3)nc2n(CCCOC(=O)c2ccc(S(=O)(=O)F)cc2)c1=O,Potency,[1],inactive
same,Potency,[2],inactive
same,Potency,[3],inactive
C[C@H](N)CN1CCc2ccc(Br)cc21,Potency,[1],inactive
same,Potency,[2],inactive
same,Potency,[3],inactive
C[C@@]1(C(=O)O)CC[C@]2(C)CC[C@]3(C)C4=CC(=O)c5cc(O)c(O)cc5[C@]4(C)CC[C@@]3(C)[C@@H]2C1,Potency,Furin (Homo sapiens),inactive
same,Potency,[4],inactive
same,Potency,[5],inactive
same,Potency,[6],2.42 µM (active)
same,Potency,[7],3.98 µM (active)
same,Potency,[8],7.94 µM (active)
same,Potency,[9],1.36 µM (active)
same,Potency,[10],56.2 µM (active)
same,Potency,[11],1.12 µM (active)
same,outcome,[12],inactive
same,outcome,[13],inactive
same,Potency,[14],inactive
NCCc1ccc(S(=O)(=O)F)cc1,Potency,[1],inactive
same,Potency,[2],inactive
same,Potency,[3],inactive
CCCN(CCC)CCc1ccc(O)c(O)c1,Potency,[1],inactive
same,Potency,[15],inactive
C=CCN1C[C@@H](C)N([C@H](c2ccc(C(=O)N(CC)CC)cc2)c2cccc(OC)c2)C[C@@H]1C,Potency,[1],inactive
same,Potency,[2],inactive
same,Potency,[3],inactive
CC(=O)OCC1=C(C(=O)O)N2C(=O)[C@@H](NC(=O)CCC[C@@H](N)C(=O)O)[C@H]2SC1,Potency,[2],inactive
Cc1cccc(C(C)c2cnc[nH]2)c1C (stereo unspecified),Potency,[15],inactive
O=[N+]([O-])c1ccc2nc(N3CCNCC3)ccc2c1,Potency,[2],inactive
same,Potency,[15],inactive
COC(=O)N1CCN(C(=O)Cc2ccc(Cl)c(Cl)c2)C(CN2CCCC2)C1 (stereo unspecified),Potency,[2],inactive
same,Potency,[15],inactive
same,Potency,[3],inactive
N#CC(C#N)=Cc1cc(O)c(O)c(O)c1,Potency,[15],inactive
CN1c2ccccc2C(NCCCCCCC(=O)O)c2ccc(Cl)cc2S1(=O)=O (stereo unspecified),Potency,[15],inactive
CCCN(CCC)CCc1c[nH]c2ccc(C(N)=O)cc12,Potency,[15],inactive

# Reference: PubChem BioAssay (NCATS)
